Screening data: PubChem, Broad Institute
Tg IFNy HTS: inhibitors of Toxoplasma gondii growth with IFN-gamma; Toxoplasma gondii growth in IFN-gamma-treated host cells; hits give low values; activity change, negative = inhibition, % (test concentration not listed); 69,000 compounds, 3.8% hits; AID 1259416; in the data active = activity change below about -70%, passing the limit was not always enough;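 also: host cells are HeLa cells infected with Toxoplasma gondii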
* hit, by the source's call; i = inactive; ! = not confirmed by another sample. Many of the other results were omitted from the sample, so hits are more common in it than they were.

SMILES	Tg IFNy HTS
CCCc1noc(-c2c(O)c3ccccc3n(C)c2=O)n1	-55.2
Cc1ncc(CN2CCC(CNC(=O)CC3=CCCCC3)C2)cn1 (configuration not stated)	-50.2
CC(C)N(C)Cc1cc(=O)n2c(n1)CN(S(=O)(=O)C1CC1)CCC2	-8.6
C[C@H]1CN([C@@H](C)CO)C(=O)CCCn2nncc2CO[C@H]1CN(C)Cc1cccc(C(F)(F)F)c1	-106.0*
COC(=O)COc1ccc(C(C)=O)cc1	-29.9
c1ccc(CN2CCCC3(COCCN(c4ncccn4)C3)C2)cc1 (configuration not stated)	-0.6
COC(=O)[C@@H]1C[C@@H](N(C)C)CN1C(=O)c1cc(C)nc2c1cnn2C(C)C	0.9
Cc1cccc(C)c1NC(=O)C(=O)NCCc1csc(-c2ccc(F)cc2)n1	-78.2*
Cc1ccc(C2(O)CCN(C(=O)C3=Cc4ccccc4OC=C3)CC2)nc1	92.3
CO[C@H]1CN(C)C(=O)c2cc(NC(=O)c3cnccn3)ccc2OC[C@H](C)NC[C@@H]1C	173.2
COCC(=O)N1CC2(CCN(C(=O)c3cccnc3)CC2)c2c([nH]c3cc(OC)ccc23)[C@H]1CO	-23.9
Cc1cccc(NC(=O)C(=O)NCCc2csc(-c3ccc(Cl)cc3)n2)c1	-26.6
Cc1cc(C(=O)Nc2ccc(S(N)(=O)=O)cc2)no1	-86.7*
COc1ccc(OC)c(CNc2nc(-c3nnc(-c4cccc(Cl)c4)o3)nc3ccccc23)c1	-102.8*
Cc1nnsc1CN(C)C(=O)c1nc(-c2ccccc2)cs1	-17.2
COc1ccc(CNC(=O)CN2C(=O)CCc3cc(S(=O)(=O)N4CCCCC4C)ccc32)cc1 (configuration not stated)	-11.6
Cc1ccc2c(NC(=O)C(c3ccc(Cl)cc3)N3CCOCC3)n[nH]c2n1 (configuration not stated)	-5.2
O=C(NCCc1csc(-c2ccc(F)cc2)n1)C(=O)Nc1ccc2c(c1)OCCO2	-22.7
CCCCOc1cc(C(=O)OCCN(CC)CC)ccc1N	-4.2
CC(=O)Nc1ccc(C(=O)N(Cc2ccccc2)C2(C(=O)NCc3ccccc3)CCN(C(C)=O)CC2)cc1	171.4
COc1cc(C(=O)OCCCN(C)C)cc(OC)c1OC	0.1
O=C(Nc1ccc(Cl)cc1)c1nc(Nc2ccccc2)c2ccccc2n1	96.2
COc1ccc(F)cc1CN1CC[C@@](C)(O)[C@@H](Cc2ccccc2)C1	-48.1
CN(C)CCN1CCC2(CCCN(C(=O)C3CCOC3)C2)C1=O (configuration not stated)	-46.7
CCCCN1CCN(C(=O)CCNC(=O)c2ccc(F)cc2)CC1=O	-5.4
SMILES	Tg IFNy HTS
CC(CN(C)C)CN1c2ccccc2Sc2ccccc21 (configuration not stated)	6.5
COc1ccc(CN2CCC3(CCCN3CC3CC3)CC2)cc1	-9.8
CCCNC(=O)N1CC2(CCN(C(=O)Cc3cccnc3)CC2)c2c([nH]c3cc(OC)ccc23)[C@H]1CO	29.7
O=C(c1ccco1)N1CCC2(CC1)CN(c1ccccc1)C2=O	10.0
Cc1nc(-c2ccccc2)nc2c1CCN(c1cnccn1)CC2	65.9
Cc1[nH]cnc1-c1nccn1-c1ccc(-c2ccn[nH]2)cc1	10.9
O=C1NCC(c2ccccc2)Oc2ccccc21 (configuration not stated)	-27.3
O=C(CSc1nnc(CNc2ccc(F)cc2)o1)N1CCc2ccccc2C1	-81.0*
Cn1ccnc1CN1CCc2ncnc(-c3ccc(F)cc3)c2CC1	-4.7
O=C(NCCC1CN(Cc2cccnc2)CCO1)c1ccsc1 (configuration not stated)	-6.2
Cc1ccc(C2c3[nH]c4ccccc4c3CCN2C(=O)c2ccccc2Cl)cc1 (configuration not stated)	-118.1*
CN(C)C1CCN(C(=O)c2ccn(-c3ccc4ccc(-c5ccncc5)cn34)n2)CC1	7.1
COCCNc1c(C(=O)OC)c(=O)[nH]c2ccc(F)cc12	34.7
CNC(=O)C(C)N(C)Cc1nc2ccccc2n1CC(C)C (configuration not stated)	32.6
CSc1ssc(=Nc2ccc(F)c(F)c2)c1-c1ccccc1	-70.9*
Cc1nc(-c2cn(C(C)C)c3ncccc23)sc1C(=O)N1CCC2(CC1)OCCO2	-67.2
CCOC(=O)c1nc(-c2cccc(-n3cccc3)c2)no1	-17.8
CCCCCCCCCCCC1C(=O)C(=O)CC(=O)C1=O	-81.7*!
Cc1ccc(NC(=O)N2CCC3(CC2)Nc2ccccc2-n2cccc23)cc1Cl	i
COc1ccc(CN2C(=O)N(C)C3(CCN(Cc4cccc(Oc5ccccc5)c4)CC3)C2=O)cc1	-81.1*
O=C(NCc1noc(-c2ccccc2)n1)c1coc(-c2ccccc2)n1	5.5
C[C@H]1CN([C@@H](C)CO)S(=O)(=O)c2ccc(C#CC(C)(C)O)cc2O[C@H]1CN(C)Cc1ccc(F)cc1	-32.3
C[C@]12CC[C@@H]3c4ccc(O)cc4CC[C@H]3[C@@H]1CCC2=O	-76.5*!
COc1ccc(NC(=O)NCC(c2cccnc2)c2cn(C)c3ccccc23)c(OC)c1 (configuration not stated)	i
COc1cccc(NC(=O)c2cc(-c3cnc(N(C)C)nc3)cn2CC2CC2)c1	4.5
